# Legend:
# Conditions in all cases: concentration: 1 μM, replicates: in singlicate; n = 1
# [1] = test system: T1, MLK1
# T1 construct: gene MAP3K9
# [2] = test system: MLK2
# [3] = test system: MLK3
# [4] = test system: MRCKA
# [5] = test system: T2, MRCKB
# T2 construct: gene CDC42BPB
# [6] = test system: MST1R
# [7] = test system: T3, MST1
# T3 construct: gene STK4
# [8] = test system: T4, MST2
# T4 construct: gene STK3
# [9] = test system: T5, MST3
# T5 construct: gene STK24
# [10] = test system: MST4
# [11] = test system: MTOR
# [12] = test system: MUSK
# [13] = test system: MYLK2
# [14] = test system: MYLK4
# [15] = test system: MYLK
# [16] = test system: MYO3A
# [17] = test system: MYO3B
# [18] = test system: T6, NDR1
# T6 construct: gene STK38
# [19] = test system: NDR2
# [20] = test system: NEK10
# 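Note: KINOMEscan kinase panel screen.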
Structure (SMILES),%Inh [1] [%],%Inh [2] [%],%Inh [3] [%],%Inh [4] [%],%Inh [5] [%],%Inh [6] [%],%Inh [7] [%],%Inh [8] [%],%Inh [9] [%],%Inh [10] [%],%Inh [11] [%],%Inh [12] [%],%Inh [13] [%],%Inh [14] [%],%Inh [15] [%],%Inh [16] [%],%Inh [17] [%],%Inh [18] [%],%Inh [19] [%],%Inh [20] [%]
COc1cccc(-c2nc(-c3ccccc3)[nH]c2-c2ccncc2)c1 [SB-610250],0,0,0,41,0,23,8,0,0,0,13,0,8,0,0,18,0,9,0,20
CSc1ccc(NC2=C(c3ccc(Cl)cc3)C(=O)NC2=O)cc1 [SB-317658],0,4,0,0,0,33,29,45,0,6,0,34,10,24,0,18,20,9,9,14
CCn1cnc2c(NCc3ccccc3)ncnc21 [SKF-96418],0,27,0,0,0,0,0,14,5,0,37,0,0,6,0,0,0,30,14,14
COc1cccc(NC(=O)NCCNc2ccnc(Nc3ccc(F)cc3)n2)c1 [GSK1379879],0,0,0,34,3,37,0,15,0,0,32,5,0,0,16,22,0,18,0,0
CNc1nccc(-c2ccc3c(N)n[nH]c3c2)n1 [GSK2206003],4,0,10,0,0,10,30,0,13,0,11,3,60,97.1,68,53,0,24,9,29
O=C(Nc1n[nH]c2nc(-c3ccccc3)ccc12)C1CC1 [SB-708999],0,11,5,8,0,0,3,0,3,41,0,13,86,11,30,25,0,0,13,0
Cc1ccc(-c2ccc3occ(-c4ccc(S(C)=O)cc4)c3c2)nn1 (stereo not shown),0,10,0,0,0,0,0,0,0,0,17,3,11,0,0,0,1,2,15,25
CN1CCN(Cc2ccc(NC(=O)Nc3ccc(N(C)c4ccnc(Nc5ccc(CS(C)(=O)=O)cc5)n4)cc3)cc2)CC1.Cl [GW827654],14,24,0,15,30,92.7,61,99,68,83,0,98.8,61,18,45,99.1,0,0,0,28
CCNC(=O)/C=C/c1n[nH]c2cc(Sc3ccccc3C(=O)NC)ccc12,7,7,0,0,48,8,0,0,30,0,14,32,3,20,11,8,0,25,18,24
CS(=O)(=O)c1cccc(CNc2nc(Nc3ccc4c(c3)CCC(=O)N4)ncc2C(F)(F)F)c1,99.7,93.9,96.4,0,0,1,0,11,0,25,62,12,16,0,7,0,0,58,0,0
Cc1ccc(NC(=O)c2cccc(N3CCCCC3)c2)cc1-c1ccc(C(=O)NCC2CC2)cc1 [GSK1917008],0,17,12,17,0,37,13,34,13,1,14,1,9,9,17,0,12,0,0,0
Cc1ccc(NC(=O)c2ccc(Cl)c(Cl)c2)cc1-c1ccc(C(=O)Nc2ccncc2)cc1 [GSK1398460],7,16,20,25,32,31,8,0,6,0,0,6,0,5,27,0,0,14,0,0
Cc1cc(-c2c(-c3ccc(F)cc3)ncn2CCCN2CCOCC2)nc(N)n1 [SB-222517],5,49,0,0,20,18,13,20,5,1,0,14,1,14,17,17,30,43,14,16
Cc1ccccc1CC(=O)N1CCc2cc(-c3cn(C)c4ncnc(N)c34)ccc21 [GSK2603346],7,0,18,0,0,46,97,0,46,54,30,5,85,0,9,100,0,0,0,0
Cc1ccc(C)c(NC(=O)Nc2ccc(C)c(-c3ccc(C(=O)Nc4ccncc4)cc3)c2)c1 [GSK1398473],0,0,0,24,21,26,0,34,0,0,17,0,0,0,0,0,0,29,0,18
Cc1ccc(O)cc1Nc1ccnc2cc(-c3ccc(CN4CCCCC4)o3)ccc12 [GW557777],2,0,2,0,0,5,0,0,17,0,0,3,0,2,9,4,0,0,4,0
Cc1cc(-c2ccnc(Nc3cccc(C#N)c3)n2)cc(C)c1O [GSK1440913],66,0,36,5,0,0,0,9,6,9,7,25,76,100,13,0,0,10,12,20
CC(=O)Nc1cn2nc(Oc3cccc(NC(=O)c4cccc(C(F)(F)F)c4)c3)ccc2n1,2,23,6,7,0,0,27,0,1,0,11,21,0,3,44,5,9,8,0,0
Cc1ccc(NC(=O)c2ccnc(N3CCCCC3)c2)cc1-c1ccc(C(=O)NCC2CC2)cc1 [GW775610],0,0,4,0,9,4,13,32,30,0,9,0,15,0,0,0,3,0,5,0
CN(c1ccc(F)c(NC(=O)c2cccc(OC(C)(C)C#N)c2Cl)c1)c1ccc2nc(NC(=O)C3CC3)sc2n1,0,4,0,0,0,5,0,0,0,0,0,0,0,0,30,0,0,0,29,0

# — article PMC5540273 (PLoS ONE, 2017)
